Some test systems named below: EKVX NSCLC; SN12C renal; UO-31 renal; TK-10 renal; ACHN renal; CAKI-1 renal; A498 renal; CCRF-CEM leukemia; MOLT-4 leukemia; SR leukemia; OVCAR-8 ovarian; OVCAR-5 ovarian; OVCAR-4 ovarian; SK-OV-3 ovarian; IGROV1 ovarian; OVCAR-3 ovarian; HS 578T breast; NCI/ADR-RES ovarian; RPMI-8226 leukemia.
What all share (test): NCI-60 one-dose screen, 48 h (100 = growth as untreated, 0 = no growth, -100 = all killed)
Conditions in all cases: 10 µM unless noted

SMILES strings stand for the structures. Compounds without any hit were thinned out: in the full panel of roughly 83,000, 20% have a hit.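 Assay: single dose, 48 h. Readout: percent growth (0 = no net growth; negative = cell death). Active: <10.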 Unmarked numbers belong to inactive results. Active and inactive are the calls of the source.

For `CCCCn1c(=O)c(-c2cc(-c3ccc(Cl)cc3)nc(-c3ccc(Cl)cc3)c2)cc2cc(Cl)ccc21`, the growth in the test with EKVX NSCLC was 105%; in the test with SN12C renal, 91.2%; in the test on UO-31 renal, 88.4%; in the test with TK-10 renal, 107%; in the test on ACHN renal, 107%; with CAKI-1 renal, 94.3%. The growth with A498 renal was 123%; with CCRF-CEM leukemia, 104%; in the test with MOLT-4 leukemia, 104%; in the test on SR leukemia, 106%; in the test with OVCAR-8 ovarian, 101%; in the test with OVCAR-5 ovarian, 98.4%. The growth in the test with OVCAR-4 ovarian was 105%; in the test with SK-OV-3 ovarian, 102%; with IGROV1 ovarian it was 103%; with OVCAR-3 ovarian, 117%; in the test on HS 578T breast, 108%; in the test on NCI/ADR-RES ovarian, 109%.

In the case of `COc1cc(CCC[P+](c2ccccc2)(c2ccccc2)c2ccccc2)c(OC)c(OC)c1OC`, the growth in the test with EKVX NSCLC was 72.7%; in the test on SN12C renal it was 77.5%; in the test with UO-31 renal it was 43.7%; in the test on TK-10 renal, 91%; in the test on ACHN renal it was 83.4%; in the test with CAKI-1 renal, 39.7%. Besides, the growth with A498 renal was -6.09% (active); with CCRF-CEM leukemia, 65%; in the test with MOLT-4 leukemia it was 57.6%; with RPMI-8226 leukemia, 68.4%; in the test with OVCAR-8 ovarian, 85.6%; with OVCAR-5 ovarian, 79.6%. Besides, the growth with OVCAR-4 ovarian is 49.8%; in the test on SK-OV-3 ovarian, 83.5%; in the test with IGROV1 ovarian, 70.5%; with OVCAR-3 ovarian, 72%; in the test with HS 578T breast, 51.8%; in the test with NCI/ADR-RES ovarian, 77.7%.

Take `CCOC(=O)c1cnn2c3ccccc3n(S(=O)(=O)c3ccc(OC)cc3)c12`: the growth is 38.4% in the test on EKVX NSCLC; 22.2% with SN12C renal; 46.7% with UO-31 renal; 79.7% in the test on TK-10 renal; 35.4% in the test with ACHN renal; 42.3% with CAKI-1 renal. The growth in the test on A498 renal is -3.19% (active); with CCRF-CEM leukemia it was 9.32% (active); with MOLT-4 leukemia it was 16.5%; in the test on SR leukemia, 14%; with OVCAR-8 ovarian, 27.5%; in the test on OVCAR-5 ovarian, 42.5%. Besides, the growth in the test with OVCAR-4 ovarian was 71.4%; in the test on SK-OV-3 ovarian, 48.2%; in the test with IGROV1 ovarian it was 28.6%; with OVCAR-3 ovarian, 0.973% (active); in the test with HS 578T breast, 37.3%; in the test with NCI/ADR-RES ovarian, 0.145% (active).

With `COc1ccc(-c2csc(NC(=O)N3CCN(c4cc5c(cc4F)c(=O)c(C(=O)O)cn5C4CC4)CC3)n2)cc1`, the growth is 23.1% in the test on EKVX NSCLC; 5.86% (active) with SN12C renal; 1.86% (active) with UO-31 renal; 25.5% in the test on TK-10 renal; 9.82% (active) with ACHN renal; 29% in the test on CAKI-1 renal. Also, the growth was -15% (active) in the test on A498 renal; 7.96% (active) in the test on CCRF-CEM leukemia; 3.03% (active) with MOLT-4 leukemia; 15.4% with SR leukemia; 3.75% (active) in the test with OVCAR-8 ovarian; 25.5% in the test with OVCAR-5 ovarian. The growth is -8.98% (active) in the test with SK-OV-3 ovarian, -3.32% (active) in the test on OVCAR-3 ovarian, 28.8% with HS 578T breast and 57.5% in the test on NCI/ADR-RES ovarian.

Regarding `CN1CCN(c2ccc(-c3ccc4ncc(C#N)c(Nc5ccc(F)c(Cl)c5)c4c3)cn2)CC1`, the growth is 48.4% in the test with EKVX NSCLC; 62.5% in the test on SN12C renal; 28.7% in the test on UO-31 renal; 34.1% in the test with TK-10 renal; 17.4% with ACHN renal; 27.2% with CAKI-1 renal. Also, the growth in the test with A498 renal was -7.02% (active); in the test on CCRF-CEM leukemia it was 37.8%; with MOLT-4 leukemia, 38.2%; in the test with RPMI-8226 leukemia, 14.9%; in the test on OVCAR-8 ovarian it was 59.8%; in the test on OVCAR-5 ovarian, 60.8%. Moreover, the growth is 52.2% in the test on OVCAR-4 ovarian; 25.8% in the test with SK-OV-3 ovarian; 8.52% (active) with IGROV1 ovarian; 58.6% in the test with OVCAR-3 ovarian; 52.2% with HS 578T breast; 67.8% with NCI/ADR-RES ovarian.

Take `Cc1cc2nc3cc(C)c(N)cc3[n+](-c3ccccc3)c2cc1N`: the growth was 47.3% in the test with EKVX NSCLC; 13.9% in the test with SN12C renal; 84.2% in the test on UO-31 renal; 93.8% in the test on TK-10 renal; 89.1% in the test with ACHN renal; 97.5% in the test on CAKI-1 renal. Further, the growth was 85.7% in the test with A498 renal; 58.3% in the test with CCRF-CEM leukemia; 52.8% with MOLT-4 leukemia; 41.4% in the test on RPMI-8226 leukemia; 40.7% in the test on OVCAR-8 ovarian; 103% in the test with OVCAR-5 ovarian. Also, the growth in the test with SK-OV-3 ovarian was 91.3%; in the test on IGROV1 ovarian it was 79.4%; in the test on OVCAR-3 ovarian, 26.2%; with HS 578T breast it was 59.2%; with NCI/ADR-RES ovarian it was 101%.

With `Cc1nc2ccccc2c(/C=C/c2ccc(Cl)cc2)c1C(=O)/C=C/c1cccs1`, the growth in the test with EKVX NSCLC was 80.9%; with SN12C renal, 72%; in the test with UO-31 renal, 54.3%; in the test on TK-10 renal, 125%; with ACHN renal it was 78.3%; in the test with CAKI-1 renal, 46.2%. The growth in the test with A498 renal is 40.9%; in the test on CCRF-CEM leukemia it was 59.6%; with MOLT-4 leukemia, 54.7%; in the test on RPMI-8226 leukemia it was 53.4%; in the test with OVCAR-8 ovarian, 74.9%; in the test on OVCAR-5 ovarian it was 92.6%. Moreover, the growth is 60.7% in the test with OVCAR-4 ovarian; 78.5% in the test on SK-OV-3 ovarian; 46.6% in the test with IGROV1 ovarian; 82.2% with OVCAR-3 ovarian; 86.7% in the test with HS 578T breast.

The record behind these values is PubChem BioAssay (NCI).
